# Measurements from publication PMC5540273 (PLoS ONE, 2017).
# “And” between values parts separate entries of the source, which are not always exact repeats. Identical values can stand only once. Like-named read-outs stand apart in the source and are kept apart here.
# Assays:
# ERBB2 = settings: n = 1
# ERBB3 = settings: concentration: 1 μM, replicates: in singlicate; n = 1
# ERBB4 = settings: n = 1
# ERK1 = tested on: T1, ERK1; settings: concentration: 1 μM, replicates: in singlicate; n = 1
# T1 construct: gene MAPK3
# ERK2 = tested on: T2, ERK2; settings: concentration: 1 μM, replicates: in singlicate; n = 1
# T2 construct: gene MAPK1
# ERK3 = tested on: T3, ERK3; settings: n = 1
# T3 construct: gene MAPK6
# ERK4 = tested on: T4, ERK4; settings: n = 1
# T4 construct: gene MAPK4
# ERK5 = tested on: T5, ERK5; settings: concentration: 1 μM, replicates: in singlicate; n = 1
# T5 construct: gene MAPK7
# ERK8 = tested on: T6, ERK8; settings: concentration: 1 μM, replicates: in singlicate; n = 1
# T6 construct: gene MAPK15
# ERN1 = settings: n = 1
# FAK = tested on: T7, FAK; settings: concentration: 1 μM, replicates: in singlicate; n = 1
# T7 construct: gene PTK2
# FER = settings: n = 1
# FES = settings: concentration: 1 μM, replicates: in singlicate; n = 1
# FGFR1 = settings: concentration: 1 μM, replicates: in singlicate; n = 1
# FGFR2 = settings: concentration: 1 μM, replicates: in singlicate; n = 1
# FGFR3 = settings: n = 1
# FGFR4 = settings: n = 1
# FGR = settings: n = 1
# FLT1 = settings: n = 1
# FLT3-autoinhibited = settings: concentration: 1 μM, replicates: in singlicate; n = 1
# [1] = concentration: 1 μM, replicates: in singlicate
# [2] = concentration: 1 μM,replicates: in singlicate, 1 µM
# 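Note: KINOMEscan kinase panel screen.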
structure (smiles),measurement,setting,value
CN(C)CCN(C)C(=O)c1cc(-c2ccncc2)c(-c2ccc(Cl)c(O)c2)o1.Cl.Cl [SB-710397],%Inh,ERBB2; [1],53%
same,%Inh,ERBB3,26%
same,%Inh,ERBB4; [1],33%
same,%Inh,ERK1,2%
same,%Inh,ERK2,0%
same,%Inh,ERK3; [1],0%
same,%Inh,ERK4; [1],0%
same,%Inh,ERK5,0%
same,%Inh,ERK8,0%
same,%Inh,ERN1; [1],0%
same,%Inh,FAK,0%
same,%Inh,FER; [1],0%
same,%Inh,FES,0%
same,%Inh,FGFR1,0%
same,%Inh,FGFR2,0%
same,%Inh,FGFR3; [1],5%
same,%Inh,FGFR4; [1],0%
same,%Inh,FGR; [1],16%
same,%Inh,FLT1; [1],43%
same,%Inh,FLT3-autoinhibited,0%
CS(=O)(=O)c1ccc(-c2c(-c3ncn[nH]3)sc(N3CCOCC3)c2C#N)cc1,%Inh,ERBB2; [1],41%
same,%Inh,ERBB3,13%
same,%Inh,ERBB4; [1],12%
same,%Inh,ERK1,0%
same,%Inh,ERK2,37%
same,%Inh,ERK3; [1],25%
same,%Inh,ERK4; [1],12%
same,%Inh,ERK5,0%
same,%Inh,ERK8,10%
same,%Inh,ERN1; [1],21%
same,%Inh,FAK,0%
same,%Inh,FER; [1],14%
same,%Inh,FES,42%
same,%Inh,FGFR1,32%
same,%Inh,FGFR2,9%
same,%Inh,FGFR3; [1],5%
same,%Inh,FGFR4; [1],0%
same,%Inh,FGR; [1],40%
same,%Inh,FLT1; [1],13%
same,%Inh,FLT3-autoinhibited,2%
COc1cccc(NC(=O)NC2CCN(c3ccnc(Nc4ccc(F)cc4)n3)C2)c1 (stereo not shown) [GSK1379721],%Inh,ERBB2; [1],28%
same,%Inh,ERBB3,0%
same,%Inh,ERBB4; [1],7%
same,%Inh,ERK1,0%
same,%Inh,ERK2,0%
same,%Inh,ERK3; [1],0%
same,%Inh,ERK4; [1],21%
same,%Inh,ERK5,0%
same,%Inh,ERK8,0%
same,%Inh,ERN1; [1],19%
same,%Inh,FAK,0%
same,%Inh,FER; [1],0%
same,%Inh,FES,0%
same,%Inh,FGFR1,0%
same,%Inh,FGFR2,0%
same,%Inh,FGFR3; [1],6%
same,%Inh,FGFR4; [1],1%
same,%Inh,FGR; [1],0%
same,%Inh,FLT1; [1],11%
same,%Inh,FLT3-autoinhibited,0%
Cc1cccc(-c2cc(Nc3ccncc3)c3ccccc3n2)n1 [GSK223675],%Inh,ERBB2; [1],0%
same,%Inh,ERBB3,0%
same,%Inh,ERBB4; [1],26%
same,%Inh,ERK1,0%
same,%Inh,ERK2,0%
same,%Inh,ERK3; [1],0%
same,%Inh,ERK4; [1],25%
same,%Inh,ERK5,0%
same,%Inh,ERK8,0%
same,%Inh,ERN1; [1],13%
same,%Inh,FAK,0%
same,%Inh,FER; [1],0%
same,%Inh,FES,0%
same,%Inh,FGFR1,0%
same,%Inh,FGFR2,0%
same,%Inh,FGFR3; [1],12%
same,%Inh,FGFR4; [1],0%
same,%Inh,FGR; [1],7%
same,%Inh,FLT1; [1],13%
same,%Inh,FLT3-autoinhibited,7%
CSc1nn2c(=O)cc(N3CCOCC3)nc2n1Cc1cccc(C(F)(F)F)c1C [GSK2363608],%Inh,ERBB2; [2],0% and 10%
same,%Inh,ERBB3,0%
same,%Inh,ERBB4; [2],28% and 37%
same,%Inh,ERK1,0%
same,%Inh,ERK2,0%
same,%Inh,ERK3; [2],7% and 0%
same,%Inh,ERK4; [2],54% and 22%
same,%Inh,ERK5,0%
same,%Inh,ERK8,0%
same,%Inh,ERN1; [2],3% and 1%
same,%Inh,FAK,0%
same,%Inh,FER; [2],25% and 1%
same,%Inh,FES,0%
same,%Inh,FGFR1,0%
same,%Inh,FGFR2,0%
same,%Inh,FGFR3; [2],17% and 4%
same,%Inh,FGFR4; [2],5% and 14%
same,%Inh,FGR; [2],31% and 32%
same,%Inh,FLT1; [2],26% and 10%
same,%Inh,FLT3-autoinhibited,0%
COc1ccc(CNC(=O)NC2CCN(c3ccnc(Nc4cc(OC)c(OC)c(OC)c4)n3)C2)cc1 (stereo not shown) [GSK1379748],%Inh,ERBB2; [1],0%
same,%Inh,ERBB3,27%
same,%Inh,ERBB4; [1],9%
same,%Inh,ERK1,0%
same,%Inh,ERK2,0%
same,%Inh,ERK3; [1],0%
same,%Inh,ERK4; [1],0%
same,%Inh,ERK5,0%
same,%Inh,ERK8,0%
same,%Inh,ERN1; [1],0%
same,%Inh,FAK,0%
same,%Inh,FER; [1],0%
same,%Inh,FES,7%
same,%Inh,FGFR1,0%
same,%Inh,FGFR2,2%
same,%Inh,FGFR3; [1],9%
same,%Inh,FGFR4; [1],15%
same,%Inh,FGR; [1],14%
same,%Inh,FLT1; [1],20%
same,%Inh,FLT3-autoinhibited,3%
O=C1NC(=O)C(N2CCc3ccccc32)=C1c1ccccc1Cl [SB-373598],%Inh,ERBB2; [1],26%
same,%Inh,ERBB3,0%
same,%Inh,ERBB4; [1],0%
same,%Inh,ERK1,17%
same,%Inh,ERK2,0%
same,%Inh,ERK3; [1],23%
same,%Inh,ERK4; [1],11%
same,%Inh,ERK5,0%
same,%Inh,ERK8,0%
same,%Inh,ERN1; [1],13%
same,%Inh,FAK,0%
same,%Inh,FER; [1],34%
same,%Inh,FES,15%
same,%Inh,FGFR1,7%
same,%Inh,FGFR2,15%
same,%Inh,FGFR3; [1],33%
same,%Inh,FGFR4; [1],9%
same,%Inh,FGR; [1],21%
same,%Inh,FLT1; [1],6%
same,%Inh,FLT3-autoinhibited,0%
Cc1cccc(-c2nc(Nc3cccc(C(N)=O)c3)c3ccccc3n2)n1 [GW876019],%Inh,ERBB2; [1],23%
same,%Inh,ERBB3,50%
same,%Inh,ERBB4; [1],15%
same,%Inh,ERK1,0%
same,%Inh,ERK2,0%
same,%Inh,ERK3; [1],22%
same,%Inh,ERK4; [1],0%
same,%Inh,ERK5,0%
same,%Inh,ERK8,11%
same,%Inh,ERN1; [1],17%
same,%Inh,FAK,0%
same,%Inh,FER; [1],0%
same,%Inh,FES,25%
same,%Inh,FGFR1,0%
same,%Inh,FGFR2,17%
same,%Inh,FGFR3; [1],1%
same,%Inh,FGFR4; [1],0%
same,%Inh,FGR; [1],58%
same,%Inh,FLT1; [1],42%
same,%Inh,FLT3-autoinhibited,0%
COc1cc2ncn(-c3cc(OCC4CCCO4)c(C(N)=O)s3)c2cc1OC (stereo not shown) [GSK204607],%Inh,ERBB2; [1],0%
same,%Inh,ERBB3,20%
same,%Inh,ERBB4; [1],0%
same,%Inh,ERK1,2%
same,%Inh,ERK2,0%
same,%Inh,ERK3; [1],20%
same,%Inh,ERK4; [1],0%
same,%Inh,ERK5,0%
same,%Inh,ERK8,0%
same,%Inh,ERN1; [1],0%
same,%Inh,FAK,0%
same,%Inh,FER; [1],9%
same,%Inh,FES,11%
same,%Inh,FGFR1,0%
same,%Inh,FGFR2,0%
same,%Inh,FGFR3; [1],24%
same,%Inh,FGFR4; [1],0%
same,%Inh,FGR; [1],29%
same,%Inh,FLT1; [1],20%
same,%Inh,FLT3-autoinhibited,0%
Cn1ccc2ncnc(Oc3ccc(Nc4nc5ccccc5[nH]4)cc3)c21,%Inh,ERBB2; [1],3%
same,%Inh,ERBB3,0%
same,%Inh,ERBB4; [1],0%
same,%Inh,ERK1,0%
same,%Inh,ERK2,2%
same,%Inh,ERK3; [1],0%
same,%Inh,ERK4; [1],0%
same,%Inh,ERK5,0%
same,%Inh,ERK8,0%
same,%Inh,ERN1; [1],0%
same,%Inh,FAK,0%
same,%Inh,FER; [1],0%
same,%Inh,FES,0%
same,%Inh,FGFR1,3%
same,%Inh,FGFR2,0%
same,%Inh,FGFR3; [1],0%
same,%Inh,FGFR4; [1],0%
same,%Inh,FGR; [1],9%
same,%Inh,FLT1; [1],0%
same,%Inh,FLT3-autoinhibited,0%
O=C(Nc1ccccc1)Nc1cccc(Oc2ccc3nccn3n2)c1,%Inh,ERBB2; [1],38%
same,%Inh,ERBB3,53%
same,%Inh,ERBB4; [1],0%
same,%Inh,ERK1,0%
same,%Inh,ERK2,0%
same,%Inh,ERK3; [1],0%
same,%Inh,ERK4; [1],0%
same,%Inh,ERK5,0%
same,%Inh,ERK8,0%
same,%Inh,ERN1; [1],0%
same,%Inh,FAK,0%
same,%Inh,FER; [1],0%
same,%Inh,FES,0%
same,%Inh,FGFR1,13%
same,%Inh,FGFR2,9%
same,%Inh,FGFR3; [1],0%
same,%Inh,FGFR4; [1],0%
same,%Inh,FGR; [1],18%
same,%Inh,FLT1; [1],96.8%
same,%Inh,FLT3-autoinhibited,0%
